Test results published in the supplement of paper PMC3334620.
Over roughly 33,000 sequences, “E-score (-0.5 to 0.5)” has its median near -0.012; the highest 2% begin near 0.29. Many of the other results were omitted from the sample, so the highest values are more common in it than they were.

target: T1, Ybr033w (UniProt P38073); assay: PBM E-score (8-mer binding enrichment) (E-score (-0.5 to 0.5)); higher = stronger / more preferred TF binding; conditions: protein concentration: 200 nM; construct: GST-full length
T1 sequence: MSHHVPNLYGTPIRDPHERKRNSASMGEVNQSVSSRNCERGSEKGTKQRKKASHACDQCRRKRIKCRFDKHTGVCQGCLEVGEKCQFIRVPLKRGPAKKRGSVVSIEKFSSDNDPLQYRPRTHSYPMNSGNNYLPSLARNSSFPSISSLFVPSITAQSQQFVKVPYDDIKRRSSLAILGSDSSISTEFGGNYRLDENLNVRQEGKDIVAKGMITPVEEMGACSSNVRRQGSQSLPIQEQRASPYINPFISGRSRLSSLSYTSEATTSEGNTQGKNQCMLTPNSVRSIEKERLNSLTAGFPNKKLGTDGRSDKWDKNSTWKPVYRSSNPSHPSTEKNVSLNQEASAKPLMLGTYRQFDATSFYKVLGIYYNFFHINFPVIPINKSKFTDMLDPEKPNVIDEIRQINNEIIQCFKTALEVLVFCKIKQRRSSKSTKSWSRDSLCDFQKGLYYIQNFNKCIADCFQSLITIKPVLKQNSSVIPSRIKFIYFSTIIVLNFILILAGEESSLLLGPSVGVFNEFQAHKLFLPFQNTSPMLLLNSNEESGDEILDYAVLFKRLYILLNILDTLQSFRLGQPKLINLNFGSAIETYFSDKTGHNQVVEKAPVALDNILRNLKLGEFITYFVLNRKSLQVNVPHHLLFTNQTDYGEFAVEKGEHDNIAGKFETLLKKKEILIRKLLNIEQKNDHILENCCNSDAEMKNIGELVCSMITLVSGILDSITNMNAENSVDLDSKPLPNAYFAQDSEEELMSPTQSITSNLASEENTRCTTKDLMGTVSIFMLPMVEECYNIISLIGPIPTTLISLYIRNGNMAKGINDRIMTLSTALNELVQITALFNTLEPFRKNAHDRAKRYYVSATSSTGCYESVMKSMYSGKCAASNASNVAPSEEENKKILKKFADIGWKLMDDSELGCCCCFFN
Protocol: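 Universal 'all 10-mer' protein binding microarrays (Agilent AMADID 015681) probed with GST-tagged S. cerevisiae TFs (full-length or DBD) made by in vitro transcription/translation (PURExpress), about 100-200 nM. Bound TF was detected with fluorescent anti-GST. Each ungapped 8-mer (which stands for itself and its reverse complement) is scored by the PBM enrichment score (E-score), a modified Wilcoxon-Mann-Whitney statistic from -0.5 to +0.5, computed with the Universal PBM Analysis Suite. Scale: above 0.35 generally sequence-specific binding.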

| Sequence | PBM E-score |
| --- | --- |
| AGTACAAT | 0.302 |
| AATTAAAT | 0.276 |
| AAAAGCCC | -0.113 |
| AAGAAGAA | 0.185 |
| AGTAATTC | 0.318 |
| AACAACTA | 0.147 |
| GTAACCAC | -0.255 |
| ATTAAAAG | 0.223 |
| CCATAATA | 0.264 |
| AAAAACAA | 0.321 |
| ATAATTAT | 0.372 |
| ATTTGTTA | 0.185 |
| GTATATTA | 0.257 |
| ATGATCCC | 0.244 |
| CTAGCATA | 0.137 |
| AGCTTATG | 0.0568 |
| AAATAGTG | 0.292 |
| AAAAAGTT | 0.314 |
| GGCATATA | 0.16 |
| CAATGATA | 0.126 |
| AAGGGGAT | -0.0478 |
| CTCACTTA | 0.0375 |

| Sequence | PBM E-score |
| --- | --- |
| AAAATATT | 0.364 |
| AAAGGAAC | 0.163 |
| CAGGCATC | 0.00941 |
| CTCCACAA | 0.0525 |
| ATATTAAT | 0.314 |
| CAGAGTAA | -0.0159 |
| AATAAACT | 0.221 |
| GAGTCGAA | 0.173 |
| GAAATCCA | 0.108 |
| CCCAAGCA | -0.0848 |
| TCGGAACA | 0.387 |
| AACGCTTG | -0.194 |
| CACTGATC | 0.0744 |
| TAGTAATA | 0.241 |
| AACTAATA | 0.298 |
| AGACTAGC | -0.208 |
| ATAGTGCG | 0.0631 |
| ATTAGATA | 0.222 |
| GAGAGCTC | -0.197 |
| CTTGGCTC | -0.146 |
| TAATTCTA | 0.288 |
| ATTTCCGC | 0.15 |

| Sequence | PBM E-score |
| --- | --- |
| TGGAAGAA | 0.347 |
| AACTTGAC | -0.0113 |
| CCTTGGGA | 0.021 |
| GCGAACAA | 0.183 |
| GCGCTGAA | -0.0684 |
| AGTAGCAC | -0.0755 |
| ATCTATCA | 0.302 |
| ATATTTTG | 0.234 |
| CGGAAGAC | 0.00735 |
| CATTTAAA | 0.21 |
| AGGTCTTG | -0.128 |
| GAACGGAA | 0.0333 |
| CCTACCAC | -0.155 |
| GATATTGA | 0.177 |
| GCAATTTA | 0.307 |
| AATTTTCT | 0.145 |
| GCCGGAAC | 0.205 |
| ATACAAGC | 0.209 |
| CCTGAGAC | -0.235 |
| TGCCAACA | 0.0786 |
| GGTATACA | 0.00479 |
| CGGACAAG | -0.0192 |

| Sequence | PBM E-score |
| --- | --- |
| CTTCTCCA | -0.214 |
| AGGATAAG | -0.0801 |
| CCTAGGAC | -0.087 |
| TTAAACAA | 0.226 |
| CTAAATGC | 0.0943 |
| AAATATAC | 0.312 |
| AATTCACT | 0.249 |
| ATACGCCG | -0.149 |
| AAATGATA | 0.345 |
| AGGAAGAT | 0.323 |
| AATTTCCC | 0.226 |
| ACTAATTC | 0.221 |
| AACGGCTC | -0.0166 |
| ACGACTCC | 0.0443 |
| CTATTTCC | 0.276 |
| AACACAAC | 0.116 |
| AATTTAGG | 0.229 |
| ACTCTAAC | 0.17 |
| CTGTTAAA | 0.109 |
| CAAAAAAC | 0.146 |
| CCTTTGCA | 0.0151 |
